A short description of the experiment: A High Throughput Confirmatory Assay used to Identify Novel Compounds that Inhibit Mycobacterium Tuberculosis in the absence of Glycerol using Purified and Synthesized Compounds (8). In kind it is functional.

Each structure is given as a SMILES string. Values joined by “and” are separate entries in the source; they are usually repeats but may differ in a detail not shown here. Equal entries are not always repeated.

For `O=C(NCCc1ccc(Cl)cc1)C1CCC(CNc2c(N3CCCCC3)c(=O)c2=O)CC1` (centres undefined), the IC90 is > 83.3 µM (active).

Consider `O=C(c1ccc(CNc2c(N3CCCC3)c(=O)c2=O)cc1)N1CCc2ccccc2C1`, for which the IC90 is > 100 µM (active).

As to `O=C(NCCc1ccc(Cl)cc1)c1ccc(CNc2c(N3CCOCC3)c(=O)c2=O)cc1`, the IC90 was > 100 µM (active). In the case of `O=C(c1ccc(CNc2c(N3CCOCC3)c(=O)c2=O)cc1)N1CCC(c2ccccc2)CC1`, the IC90 was > 68.9 µM (active). Turning to `CC1CCCN(C(=O)c2ccc(CNc3c(N4CCCCC4)c(=O)c3=O)cc2)C1` (centres undefined), the concentration for an effect of 90% (IC90) was > 100 µM (active). On to `CCOC(=O)N1CCC(/N=c2\c(O)c(O)\c2=N/c2cccc(CC)c2)CC1`, for which the IC90 is > 59.3 µM (active).

On to `COc1ccc(N2CCN(C(=O)c3ccc(CNc4c(N5CCOCC5)c(=O)c4=O)cc3)CC2)cc1`, for which the IC90 is > 100 µM (active).

Take `O=C(c1ccc(CNc2c(N3CCCC3)c(=O)c2=O)cc1)N1CCC(c2ccccc2)CC1`: the IC90 was > 100 µM (active). With `O=C(c1ccc(CNc2c(N3CCCC3)c(=O)c2=O)cc1)N1CCN(c2ccccc2)CC1`, the IC90 is > 100 µM (active).

Consider `O=C(c1ccc(CNc2c(N3CCOCC3)c(=O)c2=O)cc1)N1CCN(c2ccccc2)CC1`, for which the IC90 was > 53.1 µM (active). Under `CC1CCN(C(=O)c2ccc(CNc3c(N4CCCC4)c(=O)c3=O)cc2)CC1` stands > 100 µM (active); under `CC1CC(C)CN(C(=O)C2CCC(CNc3c(N4CCCCC4)c(=O)c3=O)CC2)C1` (centres undefined), > 75 µM (active) and > 100 µM (active). With `CC1CC(C)CN(C(=O)c2ccc(CNc3c(N4CCCC4)c(=O)c3=O)cc2)C1` (centres undefined), the IC90 was > 100 µM (active). `O=C(C1CCC(CNc2c(N3CCCCC3)c(=O)c2=O)CC1)N1CCCCC1` (centres undefined): the concentration for an effect of 90% (IC90) is > 83.3 µM (active). For the compound `CC1CCCN(C(=O)C2CCC(CNc3c(N4CCCCC4)c(=O)c3=O)CC2)C1` (centres undefined), the concentration for an effect of 90% (IC90) was > 100 µM (active). `CC(C)CCNC(=O)CSc1nc2c(c(=O)[nH]1)CCCCC2`: the IC90 was > 100 µM (active). In the case of `CC(=O)c1ccc(NC(=O)c2ccc(CNc3c(N4CCOCC4)c(=O)c3=O)cc2)cc1`, the IC90 was > 100 µM (active).

For `O=C(c1ccc(CNc2c(N3CCCC3)c(=O)c2=O)cc1)N1CC=C(c2ccccc2)CC1`, the IC90 was > 100 µM (active) and > 47.2 µM (active). Consider `CC(C)OC(=O)CSc1ncnc2c1cnn2-c1ccccc1`, for which the IC90 is > 100 µM (active).
